# Experimental data taken from PubChem BioAssay (NCATS).
# Calls of active or inactive are those of the source. The call rests on the fitted dose curve; in most records, active means well fitted inhibition curve with a large enough effect; inconclusive means small, poorly fitted or top-dose-only effect; inactive means no such curve, though single readings can be large or run the other way.
# Assay: qHTS assay for measurement of the activity of small molecule inhibitors on Zika virus induced Caspase-3 activity in human astrocytoma cells (AID 1224859)
# Settings: SNB-19 ZIKV-induced caspase-3/7, luminescence, 6 h; series mostly up to 45.7 µM; activity change, negative = inhibition: at the top concentration
# Text: National Center for Advancing Translational Sciences [NCATS]
# Johns Hopkins University School of Medicine
# Increase in the Caspase-3 activity indicates an activation of apoptosis cell death pathway caused by Zika virus infection in certain types of neuronal cells including human neural progenitor cells (hNPCs), astrocytes, and astrocytoma cell line (SNB-19). This cell-based caspase-3 activity assay measures the increased caspase-3 activity in the astrocytoma cell line (SNB-19) after a 6-hour Zika virus infection with a luminescence readout. A decrease in the luminescence signal in this assay by small molecule treatment indicates an inhibitory effect of that small molecule on the Zika virus induced caspase-3 activity that may correlate with its effect on reduction of Zika virus caused cell death.
# The medium for SNB-19 cells is composed of RPMI 1640 (ATCC, Cat.# 30-2001), 10% fetal bovine serum (FBS) (GE healthcare Life Sciences, Cat.# SH30071.03), and 1% Pen/Strep (Gibco, Cat.# 15140-122). A Caspase-Glo 3/7 assay kit (catalog number G8092; Promega, Madison, WI) was used to detect caspase-3 activity induced by Zika virus infection in human cells. The reagent mixture was reconstituted as described in the protocol from the manufacturer. Polystyrene tissue culture treated and PDL coated white plates were obtained from Greiner Bio-One (Monroe, NC). Cells were seeded in 384- or 1536-well assay plates and cultured at 37 C with 5% CO2 for 16 to 20 hours. The typical cell seeding density in the 1536-well plate assay is 250 cells/well in 3ul medium for SNB-19 cells in tissue culture treated plates. Compounds were added to cells and incubated for one hour before addition of ZIKV solution to cells (2 FFU/cell). After incubation at 37 C with 5% CO2 for 6 hours, the reagent mixture of Caspase-Glo 3/7 assay kit was added to each well, followed by incubation at room temperature for 30 minutes. The luminescence intensity of the assay plates was measured using a ViewLux plate reader (PerkinElmer). Data were normalized by using the cell-containing wells without ZIKV as a negative control (0% induction of caspase 3/7 activity) and wells containing ZIKV infected cells (Caspase-3 activity induced) as a positive control (100% induction of caspase 3 activity). The percentage inhibitions of the increased Caspase-3 activity by small molecule inhibitors were then calculated.
row,SMILES,"activity change, negative = inhibition"
1,CN(C)CCOC1=Cc2ccccc2Sc2ccc(Cl)cc21,-10.8% (inactive)
2,CCCOc1ccc2c(c1)CC[C@@H]1[C@@H]2CC[C@]2(C)C(OC)CC[C@@H]12 (stereo not given in full),-2.39% (inactive)
3,C[C@H](N)C(=O)N[C@@H](C)C(=O)NC1[C@H]2CN(c3nc4c(cc3F)c(=O)c(C(=O)O)cn4-c3ccc(F)cc3F)C[C@@H]12 (stereo not given in full),-2.79% (inactive)
4,Cc1cccc(C)c1NC(=O)c1ccc(N)cc1,-0.586% (inactive)
5,CCCCCOc1ccc(C2SC(=O)NC2=O)cc1OCC (stereo not given),0.617% (inactive)
6,C[C@@H](C1=C(CCN(C)C)Cc2ccccc21)c1ccccn1,12.6% (inactive)
7,Cc1nc(C2CCCCC2)c(-c2ccc(S(N)(=O)=O)c(F)c2)o1,3.18% (inactive)
8,C[C@H]1C[C@@H]2[C@H]([C@@H](O)C[C@@]3(C)[C@H]2CC[C@]3(O)C(=O)CO)[C@@]2(C)C=CC(=O)C=C12,6.42% (inactive)
9,CCOC(=O)[C@H](CCc1ccccc1)N[C@@H](C)C(=O)N(CC(=O)O)C1Cc2ccccc2C1,1.13% (inactive)
10,CN=C(N)NC(=O)Nc1c(C)cccc1C,-11.1% (inactive)
11,CC(=O)O[C@H]1CC[C@@]2(C)C(=CC[C@@H]3[C@@H]2CC[C@]2(C)C(C(C)=O)=CC[C@@H]32)C1,-0.485% (inactive)
12,Nc1c2ccccc2nc2ccccc12,2.91% (inactive)
13,CC(C)NC(=O)c1ccc(C=O)cc1,5.36% (inactive)
14,CC(C)C(=O)OCc1cccc(OC(=O)[C@@H]2N3C(=O)[C@@H](NC(=O)Cc4ccccc4)[C@H]3SC2(C)C)c1,16.9% (inactive)
15,CC(=O)N(CC(=O)N(C)C)c1ccccc1,-5.4% (inactive)
16,CCCC(=O)O[C@]1(C(=O)COC(=O)CC)CC[C@H]2[C@@H]3CCC4=CC(=O)CC[C@]4(C)[C@H]3[C@@H](O)C[C@@]21C,12.5% [at 20.5 µM] (inactive)
17,O=S(=O)(O)c1ccc2nc(-c3ccccc3)[nH]c2c1,-100% (inactive)
18,CSc1ccc(/C=C2/C(C)=C(CC(=O)O)c3cc(F)ccc32)cc1,-3.46% (inactive)
19,Brc1ccccc1-c1ccccc1,-4.85% [at 92.8 µM] (inactive)
20,Cc1cnc(NS(=O)(=O)c2ccc(N)cc2)nc1,-1.52% (inactive)

row,SMILES,"activity change, negative = inhibition"
1,COc1ccc(OC(=O)N(CC(=O)O)Cc2ccc(OCCc3nc(-c4ccccc4)oc3C)cc2)cc1,-11.4% (inactive)
2,COCCc1ccccn1,33.8% (inactive)
3,CCN(CC)CCOc1ccc(/C(=C(\Cl)c2ccccc2)c2ccccc2)cc1,48.5% (inactive)
4,CCC1=C[C@@H]2CN(C1)Cc1c([nH]c3ccccc13)[C@@](C(=O)OC)(c1cc3c(cc1OC)N(C)[C@H]1[C@@](O)(C(=O)OC)[C@H](OC(C)=O)[C@]4(CC)C=CCN5CC[C@]31[C@@H]54)C2,11.1% (inactive)
5,Nc1nnnn1-c1ccccc1,-0.933% (inactive)
6,CCN(CC)C(=O)C1CN2CCc3cc(OC)c(OC)cc3C2CC1OC(C)=O (stereo not given),-10.9% (inactive)
7,O=C(O)/C=C(\CC(=O)O)C(=O)O,34.3% (inactive)
8,Nc1ncnc2c1ncn2Cc1c(F)cccc1Cl,-8.13% (inactive)
9,C[N+](C)(CCOc1ccccc1)Cc1cccs1,-9.67% (inactive)
10,Cc1nc(N)nc(N)c1-c1ccc(Cl)c(Cl)c1,5.06% (inactive)
11,CO/N=C(/C(=O)N[C@@H]1C(=O)N2C(C(=O)O)=C(Cn3nnc(C)n3)CS[C@H]12)c1csc(N)n1,0.716% (inactive)
12,C[C@@H]1C[C@H]2[C@@H]3CCC4=CC(=O)C=C[C@]4(C)[C@@]3(F)[C@@H](O)C[C@]2(C)[C@@]1(O)C(=O)COC(=O)c1ccncc1,3.78% (inactive)
13,O=C(CCCCC(=O)Nc1c(I)cc(I)c(C(=O)O)c1I)Nc1c(I)cc(I)c(C(=O)O)c1I,-2.43% (inactive)
14,Nc1ccc(C(=O)OCC(O)CO)cc1 (stereo not given),-4.08% (inactive)
15,CCC1(c2cnc[nH]2)Cc2ccccc2C1,-3.94% (inactive)
16,OCCOCCN1CCN(C(c2ccccc2)c2ccc(Cl)cc2)CC1 (stereo not given),-0.313% (inactive)
17,CCN1C(=O)c2ccccc2C1Nc1ccc(OCCN2CCCCC2)cc1 (stereo not given),-7.25% (inactive)
18,CCCCCC(=O)O[C@]1(C(C)=O)CC[C@H]2[C@@H]3CCC4=CC(=O)CC[C@]4(C)[C@H]3CC[C@@]21C,-12.7% (inactive)
19,CN1CCC(=C2c3ccccc3CCc3cccnc32)CC1,-6.28% (inactive)
20,CNC(=O)c1cnn(-c2nc(N)c3ncn([C@@H]4O[C@H](CO)[C@@H](O)[C@H]4O)c3n2)c1,-3.78% (inactive)
